assay: yeast cytosolic pH changes via V-ATPase – S. cerevisiae, pHLuorin, powder set 4, dose response (AID 652071); details: S. cerevisiae pHLuorin cytosolic pH fluorescence; series mostly up to 100 µM; response change, sign ambiguous: at the top concentration; call rule not given here

Response change, sign ambiguous, inactive:
CC(=O)N1CCN(c2ccccc2NC(=O)c2cccc(S(=O)(=O)N(C)C)c2)CC1 8.75%, CC(=O)N1CCN(c2ccccc2NC(=O)c2cc(C)ccn2)CC1 32.1%, O=C(Nc1ccccc1N1CCCCC1)c1ccc(Br)o1 -17.4%, CN(C)Cc1ccc(C(=O)Nc2ccccc2N2CCCCC2)o1 -16.9%, N#CCc1cccc(C(=O)Nc2ccccc2N2CCOCC2)c1 12%, CC(=O)N1CCN(c2ccccc2NC(=O)c2ccc(Cl)o2)CC1 -3.95%, Nc1cncc(C(=O)Nc2ccccc2N2CCCCC2)n1 4.83%, CC(=O)N1CCN(c2ccccc2NC(=O)c2occc2-c2ccccc2)CC1 42.4%, CC(=O)N1CCN(c2ccccc2NC(=O)c2ccc(C(C)(C)C)o2)CC1 -2.35%, CN1CCN(c2ccccc2NC(=O)c2ccc(-c3ccccc3)o2)CC1 76.2%, O=C(Nc1ccccc1N1CCCCC1)c1cc(C(F)(F)F)ccn1 2.55%, CN1CCN(c2ccccc2NC(=O)c2cc(Cl)ccn2)CC1 12.5%, CC(=O)N1CCN(c2ccccc2NC(=O)c2cccc(Br)n2)CC1 32.9%, NC(=O)c1ccc(C(=O)Nc2ccccc2N2CCCCC2)o1 -23.9%, COCc1cccc(C(=O)Nc2ccccc2N2CCN(C(C)=O)CC2)c1 14%, COCc1cccc(C(=O)Nc2ccccc2N2CCCCC2)c1 -22.1%, CN1CCN(c2ccccc2NC(=O)c2cccc(Cl)n2)CC1 14.3%, O=C(c1ccc(Cl)o1)N1CCN(c2nc3ccc(F)cc3s2)CC1 -3.92%, CC(=O)N1CCN(c2ccccc2NC(=O)c2ccc(-c3ccccc3)o2)CC1 -14.9%, CS(=O)(=O)c1ccc(C(=O)Nc2ccccc2N2CCCCC2)o1 -5.92%, CC(=O)N1CCN(c2ccccc2NC(=O)c2cc(Cl)ccn2)CC1 5.48%, N#CCc1cccc(C(=O)Nc2ccccc2N2CCCCC2)c1 -36.8%, O=C(c1occc1-c1ccccc1)N1CCN(c2nc3ccc(F)cc3s2)CC1 78.3%, CN1CCN(c2ccccc2NC(=O)c2cc(C(F)(F)F)ccn2)CC1 -25.1%, O=C(Nc1ccccc1N1CCCCC1)c1cccc(C(F)(F)F)c1 -0.38%, CS(=O)(=O)c1cccc(C(=O)N2CCN(c3nc4ccc(F)cc4s3)CC2)c1 -19.9%, CC(=O)N1CCN(c2ccccc2NC(=O)c2ccc(CN(C)C)o2)CC1 -7.44%, Cc1ccnc(C(=O)Nc2ccccc2N2CCN(C)CC2)c1 -9.84%, Cc1cncc(C(=O)Nc2ccccc2N2CCN(C)CC2)n1 -10.2%, CC(=O)N1CCN(c2ccccc2NC(=O)c2cccc(C(F)(F)F)n2)CC1 30.5%, CN(C)Cc1ccc(C(=O)Nc2ccccc2N2CCN(C)CC2)o1 -7.11%, CN1CCN(c2ccccc2NC(=O)c2ccc(S(C)(=O)=O)o2)CC1 -3.21%, CS(=O)(=O)c1cccc(C(=O)Nc2ccccc2N2CCCCC2)c1 7.01%, CN1CCN(c2ccccc2NC(=O)c2cnc(N)o2)CC1 4.32%

Source: PubChem BioAssay AID652071 (NMMLSC, 2013)
